Hits are enriched below; roughly 2.9% of the tested compounds scored in any of these assays.
PI5P4K alpha inh: PI5P4K alpha (human) kinase inhibition. P48426. PI5P4Kalpha enzyme, ADP-Glo luminescence, 60 min; active compounds read low. max response, %. 330,000 tested, 1.2% active. AID 652105; active means max response of -50% or lower; inconclusive means between -30% and -50%; inactive means -30% or higher; further: value at the top dose of about 77 µM; on the % scale 0 is the no-effect control and ±100 the full control effect
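Quantitative HTS of the MLSMR library against PI5P4Kalpha with substrate. ATP added last at 5 microM final; room temperature, 60 minutes. Remaining ATP depleted, ADP converted and read as luminescence.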
Pol kappa inh: blocks human DNA polymerase kappa activity; Q9UBT6; purified Pol kappa, fluorescent DNA synthesis assay, 10 min; Potency, µM (highest dose often 107 µM), without a hit: at the top dose activity, negative = inhibition, hits mostly inhibitors; 400,000 tested, 0.53% active; further: potency means the concentration at half of the fitted maximal effect; on the % scale 0 is the no-effect control and ±100 the full control effect
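Here, compound and 10 nM enzyme are combined for 15 min at room temperature; adding 50 nM substrate (final) starts DNA synthesis, tracked by fluorescence at 0 and 10 min against buffer-only wells.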
Pol beta inh: inhibitors of human DNA polymerase beta; Potency, µM (highest dose often 114 µM), inactives show top-dose activity change, negative = inhibition, most hits filed as inhibitors; P06746; Pol beta primer extension/strand displacement, fluorescence kinetic; 340,000 tested, 1.3% active; further: potency means the concentration at half of the fitted maximal effect; on the % scale 0 is the no-effect control and ±100 the full control effect
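Pol beta (10 nM) and compounds were preincubated 15 min at room temperature, then 50 nM substrate (final) started primer extension/strand displacement. Reads were taken at 0 and 10 min; concentration-response data were fitted to a four-parameter Hill equation.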
POLI inh: inhibitors of human DNA polymerase iota | Pol iota fluorescent replication assay, 10 min | 390,000 tested, 1% active | Potency, µM (series often up to 115 µM), for inactives: top-dose activity, negative = inhibition, most hits filed as inhibitors | Q9UNA4; further: potency means the concentration at half of the fitted maximal effect
Target sequence (Q9UNA4 whole entry, looked up): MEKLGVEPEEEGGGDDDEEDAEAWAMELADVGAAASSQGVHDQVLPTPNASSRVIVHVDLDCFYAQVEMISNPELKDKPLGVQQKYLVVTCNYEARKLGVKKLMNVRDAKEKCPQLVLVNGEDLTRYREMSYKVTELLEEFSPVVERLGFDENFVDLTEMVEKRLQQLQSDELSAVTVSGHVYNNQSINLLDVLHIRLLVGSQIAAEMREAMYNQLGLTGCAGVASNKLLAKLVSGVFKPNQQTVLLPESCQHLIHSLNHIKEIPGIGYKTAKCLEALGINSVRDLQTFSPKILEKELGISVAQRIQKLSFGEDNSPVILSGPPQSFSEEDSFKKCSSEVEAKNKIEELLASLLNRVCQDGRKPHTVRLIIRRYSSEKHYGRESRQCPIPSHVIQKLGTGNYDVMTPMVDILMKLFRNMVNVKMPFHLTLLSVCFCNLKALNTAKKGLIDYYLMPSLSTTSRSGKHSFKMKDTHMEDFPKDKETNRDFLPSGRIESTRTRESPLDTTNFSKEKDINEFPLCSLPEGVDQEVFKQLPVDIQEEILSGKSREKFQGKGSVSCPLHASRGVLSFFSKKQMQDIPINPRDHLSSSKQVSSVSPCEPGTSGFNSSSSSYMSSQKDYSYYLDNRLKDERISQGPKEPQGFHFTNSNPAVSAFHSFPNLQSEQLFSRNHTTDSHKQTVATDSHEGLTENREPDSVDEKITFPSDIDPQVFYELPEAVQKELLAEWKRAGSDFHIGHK
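Fluorescent replication assay read twice, at 0 min and 10 min after adding 50 nM (final) substrate. Enzyme (10 nM) and compounds were first incubated 15 min at room temperature; enzyme-free buffer wells were negative controls.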
12-LOX inh: inhibitors of human 12S-lipoxygenase ALOX12. 580,000 tested, 1.1% active. Potency, µM (doses to about 108 µM), inactives show top-dose activity change, negative = inhibition, usual class: inhibitors. AID 1671190. P18054. purified 12hLO, xylenol orange hydroperoxide absorbance; further: potency means the concentration at half of the fitted maximal effect; on the % scale 0 is the no-effect control and ±100 the full control effect
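Purified human 12hLO at 150 nM in 25 mM Hepes, 0.01% Triton X-100, pH 7.0, preincubated 15 min at room temperature with compound. Reaction started with 40 uM arachidonic acid, 30 min at room temperature. Hydroperoxide measured by Fe-xylenol orange, 573/405 nm absorbance ratio.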
POLH inh: DNA polymerase eta (human) inhibition; Q9Y253; recombinant Pol eta, fluorescent DNA replication assay; Potency, µM (titrated, usually from 114 µM), inactives show at the highest dose activity change, negative = inhibition, usual class: inhibitors; 390,000 tested, 1.2% active; further: potency means the concentration at half of the fitted maximal effect; on the % scale 0 is the no-effect control and ±100 the full control effect
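Fluorescent replication assay: 50 nM final substrate added after a 15 min room-temperature compound preincubation with 10 nM enzyme. Signal taken at 0 min and again at 10 min.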
* marks the source's active call; other numbers are inactive results; ? = inconclusive; nt = no result given; ! = repeats disagree; [ ] = remark or other dose. Unless noted, the call rests on the fitted dose curve; in most records, active means well fitted inhibition curve with a large enough effect; inconclusive means small, poorly fitted or top-dose-only effect, or another doubt; inactive means no such curve, though single readings can be large or run the other way.

SMILES	PI5P4K alpha inh	Pol kappa inh	Pol beta inh	POLI inh	12-LOX inh	POLH inh
Clc1cccc(-c2nn3c(Cn4cnc5ccccc54)nnc3s2)c1	nt	-7%	0%	-19%[58.9 µM]	10µM*!	-7%
Cc1ccccc1-c1nccc(NCCN2CCOCC2)n1	nt	4%[60.1 µM]	nt	nt	40µM*	nt
CC(=O)c1ccc(OCc2c(-c3ccccc3)nnn2CC(=O)NS(=O)(=O)c2ccc(C)cc2)cc1	-6	nt	nt	nt	?	nt
CC(C)CC(=O)Nc1cc2c(cc1Sc1ccccc1Cl)n(C)c(=O)n2C	nt	nt	nt	nt	-6%	nt
CC(=O)c1cccc(NC(=O)c2ccc3c(=O)n(-c4ccccc4F)cnc3c2)c1	nt	nt	nt	nt	-2%	nt
Cc1cccc(/C=N/n2c(-c3cc(-c4ccccc4)n[nH]3)n[nH]c2=S)c1	-14	-4%	56µM*	4%	?	-4%
COc1cc(O)c(C(CC(=O)N2CCCC(C)C2)c2ccc3c(c2)OCO3)c(OC)c1 (configuration not stated)	2	6%	-1%	22%	?	-10%
COc1cc(/C=c2\sc3nc(-c4ccncc4)nn3c2=O)ccc1OC(C)=O	nt	nt	24%	nt	nt	nt
O=C1C=CC(=Nc2ccc3c(c2)C(=O)c2ccccc2-3)O1	-58*	-11%	nt	-15%	?	?
O=c1[nH][nH]c(C(F)(F)F)c1C=Nc1ccccc1	-1	-16%	43%	22%	2%	2%
COc1ccc(OC)c(NC(=O)C2CC(=O)Nc3c(-c4ccc(F)cc4)cnn32)c1 (configuration not stated)	nt	nt	nt	nt	42%	nt
CCc1ccc(C(=O)NC(=S)Nc2ccc(N3CCOCC3)cc2)cc1	0	-1%	-27%	9%	22µM*	-17%
CCN1CCN(c2nc3ccccc3nc2NS(=O)(=O)c2cc(Cl)ccc2Cl)CC1	nt	nt	nt	nt	25µM*	nt
CCCc1noc(-c2ccn3c(CNC(=O)Cc4cccc(OC)c4)nnc3c2)n1	nt	nt	nt	nt	45µM*	nt
O=C1c2ccccc2C(=O)c2c(NCCCN(CCO)CCO)cccc21	0	-18%	45µM*	?	1%	?
O=C(/C=C/c1ccco1)NC(=S)Nc1cc(-c2nc3ccccc3s2)ccc1Cl	-56*	-23%	-3%	?	?	22µM*
O=C(CCn1c(=O)oc2cc(Cl)ccc21)Nc1cccc(-c2nnc3n2CCCCC3)c1	nt	nt	nt	nt	-37%	nt
NC(=O)c1cc(NC(=O)c2cc(Br)c(Br)s2)cc(C(N)=O)c1	-20	-22%	40µM*	5%	-13%	-3%
Fc1ccc(Cc2nc3nccc(-c4ccc5c(c4)OCCCO5)n3n2)cc1	nt	nt	nt	nt	17%	nt
COc1cc(/C=N/NC(=O)c2cccc3ccccc23)cc(OC)c1OC	0	1%	6%	9%	0%	-19%
COc1cccc(-c2nn(C)c3sc(C(=O)NCc4ccc(C)o4)cc23)c1	-11	-1%	-18%	14%	?	-11%
C=CCOc1ccc(C2OC34CCCCC3C(C#N)(C#N)C2(C#N)C(=N)O4)cc1 (configuration not stated)	-16	-7%	17%	?	nt	4%
CCCCCCCCS(=O)CCCCC(=O)OCC (configuration not stated)	nt	nt	nt	nt	4%	nt
CCN1CCn2c(nc3cc(NC(=O)Cn4nc(C)c5ccccc5c4=O)ccc32)C1	nt	nt	nt	nt	-29%	nt
CC/C(C)=N/Nc1cccc([N+](=O)[O-])c1	7	-18%	87%	?	1.1µM*	0%
SMILES	PI5P4K alpha inh	Pol kappa inh	Pol beta inh	POLI inh	12-LOX inh	POLH inh
Cc1csc(/C(C#N)=C\C2=Cc3cc(Cl)ccc3OC2)n1	nt	nt	nt	nt	50µM*	nt
c1cnc(N2CCOCC2)c(CN(Cc2ccsc2)CC2CCCO2)c1 (configuration not stated)	nt	nt	nt	nt	84%	nt
C/C(=C\C=C\c1ccco1)C(=O)c1ccc(Br)cc1	nt	nt	nt	nt	2µM*	nt
CCc1ccc(NC(=O)CCc2nnc3ccc(NCc4cccnc4)nn23)cc1	nt	nt	nt	nt	12%	nt
O=C1COc2ccc(C(=O)COC(=O)/C=C/c3ccco3)cc2N1	?	?	nt	45µM*	nt	?
CC(=O)Oc1cccc(N2C(=O)c3cccc4c([N+](=O)[O-])ccc(c34)C2=O)c1	1	0%	15%	10%	?	-18%
CN(CC(=O)Nc1cccc(F)c1)Cc1cc(Cl)cc2c1OCOC2	nt	nt	nt	nt	0%	nt
O=C(Cn1nnc(-c2ccc(Cl)cc2)n1)NCc1ccco1	-24	?	?	40µM*	-6%	-9%
Cc1cccn2c(=O)c3cc(C#N)c(=NC(=O)c4ccccc4)n(Cc4ccco4)c3nc12	-73*!	?	nt	?	7.1µM*	25µM*
Cc1c(C(=O)N(Cc2nc3ccccc3c(=O)[nH]2)C(C)C)oc2ccccc12	nt	nt	nt	nt	-2%	nt
Nc1ccc2nc(-c3cc(Cl)c(N)c(Cl)c3)[nH]c2c1	?	?	?	-11%	96%	?
CCOc1ccccc1C(=O)N1CCc2[nH]nc(-c3ccc(F)c(F)c3)c2C1	nt	nt	nt	nt	38%	nt
CCOc1ccc(CCNC(=O)c2nnn(CC(=O)Nc3ccc(C)cc3)c2N)cc1OCC	-1	?	25µM*	?	nt	-1%
CCN(CC)CCCNC(=O)c1cc(-c2ccc(OC)cc2)nc2ccccc12	nt	nt	nt	nt	6.3µM*	nt

Screening data from PubChem BioAssay.
